Results reported in PubChem BioAssay AID624483 (NMMLSC, 2012).
Several values for one entry are separate records, joined by “and”; a condition that tells them apart may be missing. Identical values can stand only once. Screen size: about 360,000 compounds; about 11,000 (3.1%) were called active. Roughly 2% stayed inconclusive and do not appear here. Rule as the data show it: active = fluorescence intensity above about 16000; inconclusive = no clear call, values can overlap the other calls; inactive = below that. For the sample, actives were picked, then their nearest neighbours and some compounds at random.

assay: compound fluorescence in toxin protease inhibitor counterscreen, primary screen, artefact control for toxin protease inhibitor project, biochemical, multiplex microsphere, HTS (AID 624483); settings: compound autofluorescence counterscreen, microsphere flow cytometry; hits give high values

Structure (SMILES) | fluorescence intensity
O=C(COc1ccccc1Cl)N1N=C(c2cccs2)CC1c1ccco1 (stereo not given) | 3750 (inactive)
COc1cc(OC)cc(C(=O)NCC(=O)OCc2csc(-c3ccccc3)n2)c1 | 9780 (inactive)
OCCc1ccc(NCCc2ccco2)cc1 | 6000 (inactive)
CCOC(=O)C1C(c2ccc(OC)c(OC)c2)c2c([nH][nH]c2=O)CC1(C)O (stereo not given) | 4630 (inactive)
CN(C)CCNC(=O)Nc1cccc(Cl)c1Cl | 2400 (inactive)
COC(=O)C1C(=O)NCC1c1ccc(OC)cc1 (stereo not given) | 17100 (active)
COc1ccc(C(C)=O)cc1COc1ccc(Cl)c(C)c1 | 5920 (inactive)
COC(=O)c1nc(NC(=O)c2ccccc2)n[nH]1 | 19900 (active)
COc1ccc(N2CCN(CCNC(=O)c3nnc(Cc4c(F)cccc4Cl)o3)CC2)cc1 | 24000 (active)
Cc1cccc(N=C2NC(=O)CS2)c1C | 7480 (inactive)
CC(C)(O)C1=C[N+](=O)CC=C1 | 6070 (inactive)
O=C(NCc1ccccc1Cl)C1CCCO1 (stereo not given) | 4090 (inactive)
COc1ccc(NC(=O)C2=C(C)NC(=O)NC2c2ccccc2[N+](=O)[O-])cc1 (stereo not given) | 4060 (inactive)
O=C1[C@@H](c2ccccc2)[C@@H](c2ccccc2)N1c1cccnc1 | 3340 (inactive)
COc1ccc(-c2nc3cc(C)ccn3c2NC2CCCCC2)cc1SC1CCCCC1 | 20700 (active) and 26600 (active)
COc1ccc(N2CCN(CCNC(=O)Nc3cc(Cl)ccc3Cl)CC2)cc1 | 3500 (inactive)
O=C(NCc1ccc(F)cc1)C1CCC(CNc2c(N3CCOCC3)c(=O)c2=O)CC1 (stereo not given) | 4840 (inactive)
CCc1cccc(C)c1NC(=O)CSc1nnc(-c2ccco2)n1N | 23800 (active)
O=C1c2ccccc2C(=O)N1CCCCCCN1C(=O)c2ccccc2C1=O | 3880 (inactive)
O=C(CSc1nnc(COc2ccc(Cl)cc2)n1Cc1ccco1)N1CCNC1=O | 5560 (inactive)
O=C1NC[C@H](CCCCN2CCN(CCc3ccccc3)C(=O)C2=O)N(CC2CCCCC2)C1=O | 5200 (inactive)
Cc1cc2c(c(=O)n1Cc1ccco1)C(c1ccccc1)C(C#N)=C(N)O2 (stereo not given) | 23400 (active)
CCNC(=O)C1(C)CCN(C(=O)c2ccccc2)C1 (stereo not given) | 3880 (inactive)
Cc1cc(C(=O)N2CCCC2(C)C(=O)O)c(C)o1 (stereo not given) | 4080 (inactive)

Structure (SMILES) | fluorescence intensity
Cc1ccc(Cn2c(C)c(C(=O)NCc3ccccc3C(F)(F)F)sc2=O)cc1 | 5600 (inactive)
CC1Cc2[nH][nH]c(=O)c2C(C2CCCC2)O1 (stereo not given) | 6280 (inactive)
Fc1ccc(N2CCN(Cc3ccc4c(c3)OCO4)CC2)cc1 | 22800 (active)
Nc1nonc1-c1nc2ccccc2n1CCC(=O)O | 23600 (active)
O=C(Nc1nnc(Cc2ccccc2)s1)c1cnccn1 | 3990 (inactive)
c1ccc(C[C@H]2CNCCN2CCC23CC4CC(CC(C4)C2)C3)cc1 | 3210 (inactive)
CC(=O)NC1CCN(CC(=O)Nc2nccs2)CC1 | 3460 (inactive)
C=CCn1c(SCC(=O)c2ccc(Br)cc2)nnc1C(C)NC(=O)Cc1ccc(OC)cc1 (stereo not given) | 23200 (active)
O=C(Nc1ccc(Cl)cc1)c1csc([C@H]2C[C@H](O)[C@@H](CO)O2)n1 | 2790 (inactive)
C[C@@H]1CN([C@@H](C)CO)C(=O)c2c(c3ccccc3n2C)-c2ccccc2CO[C@H]1CN(C)C(=O)C1CC1 | 3570 (inactive)
CCOC(=O)C1=C(CC)OC(N)=C(C#N)C1c1ccc(F)cc1F (stereo not given) | 2060 (inactive)
O=C(CSc1nnc(Cn2cnc3ccccc32)o1)c1ccccc1 | 4020 (inactive)
O=C1NC(c2ccccc2)Oc2ccccc21 (stereo not given) | 3320 (inactive)
CCCNC(=O)c1cc(C2CCCN(C(=O)c3ccc4c(c3)CCO4)C2)on1 (stereo not given) | 3960 (inactive)
CCn1c(=O)cc(OCC(=O)NCCCN2CCN(c3cccc(Cl)c3)CC2)c2ccccc21 | 20500 (active)
COC1=CC(=O)OC(c2ccc(OC)cc2)C1 (stereo not given) | 3440 (inactive)
Cc1ccc(NC(=O)CNCc2ccccn2)cc1S(=O)(=O)N(C)C | 4460 (inactive)
FC(F)(F)COc1nc(N2CCCCC2)nc(N2CCNCC2)n1 | 2450 (inactive)
COC(=O)c1sccc1NS(=O)(=O)c1ccc(F)cc1F | 3170 (inactive)
CCOC(=O)[C@]12CCC=C1N(CCC1=CCCCC1)C(=O)[C@H](CC(=O)NCc1ccc(C)o1)C2 | 5770 (inactive)
Cc1nn(CC(=O)NCCc2ccccc2)c(=O)c2cc3occc3n12 | 4600 (inactive)
CN(c1cccc(NC(=O)Nc2ccc(Cl)cc2)c1)S(C)(=O)=O | 16900 (active)
COc1ccccc1CNC(=O)c1cc(-c2cc(Cl)ccc2C)n[nH]1 | 3000 (inactive)
Cc1ccc2c(c1)nnc1nnc(SCC(=O)O)n12 | 6320 (inactive)

Structure (SMILES) | fluorescence intensity
CCc1nc2c(OCCC3CCCCC3)cccn2c1N(C)C(=O)c1ccco1 | 3130 (inactive)
COc1ccc(-c2nc3cnccn3c2NC2CCCCC2)cc1-c1cccc(Cl)c1 | 6580 (inactive) and 3860 (inactive)
CCc1nc2c(OCc3ccccc3)cccn2c1N(C)C(=O)c1ccco1 | 2960 (inactive)
CCOc1ccc(CCN2C(=O)C(=O)N([C@@H](Cc3ccc(O)cc3)CN3CCC[C@H]3CN3C(=O)C(=O)NC[C@@H]3CC(C)C)C[C@@H]2Cc2ccccc2)cc1 | 4410 (inactive)
COc1ccc(CC(=O)NCc2nnc(SCC(=O)Nc3nccs3)n2C)cc1 | 4710 (inactive)
Cc1ccc(Cn2c(=N)c(S(=O)(=O)c3ccc(C)cc3)cc3c(=O)n4ccccc4nc32)cc1 | 4390 (inactive)
CCNC(=O)C1(C)CCCN(C(=O)c2ccc3ccccc3n2)C1 (stereo not given) | 2790 (inactive)
COc1ccccc1CNC(=O)c1cc(-c2cc(F)ccc2OC)n[nH]1 | 3700 (inactive)
O=C(CNC(=O)c1ccccc1)NCC(=O)OCC(=O)c1ccccc1 | 5170 (inactive)
O=C1NC[C@H](Cc2ccc(O)cc2)N(C[C@H]2CCCN2C[C@H](Cc2ccccc2)N2C[C@H](Cc3ccccc3)N(CCc3ccccc3)C(=O)C2=O)C1=O | 5960 (inactive)
CN(C)C(=O)c1cccc(-c2cnc3c(NC=O)cc(-c4ccc(F)cc4)cn23)c1 | 3680 (inactive)
Cc1occc1C(=O)N/N=C/c1ccc(-c2cccc([N+](=O)[O-])c2)o1 | 6020 (inactive)
CCn1c(CNC(=O)c2cc(OC)c(OC)c(OC)c2)cc2cc(C)ccc21 | 3780 (inactive)
Nn1c(SCC(=O)Nc2nccs2)nnc1-c1ccco1 | 6070 (inactive)
Cc1ccc(NC(=O)CSc2nnc(COc3ccccc3C)o2)cc1 | 3160 (inactive)
CCCNC(=O)C1(C)CCN1C(=O)Cc1ccc(-c2ccccc2)cc1 (stereo not given) | 3250 (inactive)
CC(C)(C)C1C/C(=C/c2ccco2)C(=O)/C(=C/c2ccco2)C1 (stereo not given) | 3920 (inactive)
Fc1ccc(/C=N/n2c(COc3ccccc3)n[nH]c2=S)cc1 | 3650 (inactive)
Cc1cc(C)cc(NS(=O)(=O)Cc2ccccc2)c1 | 3320 (inactive)
Cn1c(=O)[nH]c(=O)c2c1nc(N(CCO)Cc1ccccc1)n2Cc1ccccc1Cl | 19800 (active)
O=c1[nH]c(=O)n(Cc2ccco2)c2c1C(C(F)(F)F)(C(F)(F)F)N=C(c1ccco1)N2 | 24800 (active)
O=C(NCc1ccccc1)C1c2ccccc2OCC(=O)N1C1CC1 (stereo not given) | 5460 (inactive)
Cc1c(C=O)c2ccccc2n1CC(=O)O | 4440 (inactive)
Cc1ccc(-n2c(CNc3ccc(F)cc3)nnc2SCC(=O)N2CCOCC2)cc1 | 4740 (inactive)

Structure (SMILES) | fluorescence intensity
CCCCNC(=O)Nc1c(C)cc(SC#N)cc1C | 2550 (inactive)
O=C1Nc2ccccc2NC(c2ccc3c(c2)OCO3)=C1N(Cc1ccc(F)cc1)C(=O)c1ccco1 | 5250 (inactive)
OC(c1nnc(-c2ccccc2)o1)c1cccs1 (stereo not given) | 4160 (inactive)
O=C(COC(=O)c1ccc(F)c(S(=O)(=O)N2CCOCC2)c1)NCc1ccc2c(c1)OCO2 | 3750 (inactive)
Cc1cccc(NC(=O)C2CCN(S(=O)(=O)c3cccc4cccnc34)CC2)c1 | 5170 (inactive)
CC(C)(CCl)C(=O)Nc1ccc(Sc2ccc(F)cc2)cc1 | 20700 (active)
Cc1cc(C(=O)Nc2nnc(C3CC3)s2)c(C)s1 | 5450 (inactive)
O=C(/C=C/[C@H]1O[C@@H](n2ccc(=O)[nH]c2=O)[C@H](O)[C@@H]1O)NCc1ccccn1 | 4540 (inactive)
CCCNC(=O)CN(Cc1ccccc1F)S(=O)(=O)c1ccc(C)cc1 | 21400 (active)
CCC(=O)N(CCc1ccccc1)Cc1cc2cc(C)ccc2[nH]c1=O | 3090 (inactive)
O=c1c2ccccc2nc(N/N=C/c2ccccc2)n1O | 24900 (active)
CNc1nc2c(C)cccn2c(=O)c1C=Nc1ccc(OC)cc1 | 4140 (inactive)
CCCCCC(=O)N1CCN(S(=O)(=O)c2ccc3c(c2)OCCCO3)CC1 | 5990 (inactive)
CCOc1nnc(C)c2c(C)n(-c3cccc(Cl)c3)nc12 | 23500 (active)
CNc1cncc(-c2cccc(C(=O)N3CCOCC3)c2)n1 | 3830 (inactive)
CC1(C(=O)NS(=O)(=O)Cc2cccc(Cl)c2)CCN1C(=O)Cc1ccccc1 (stereo not given) | 3480 (inactive)
Cc1ccc(OCCCC(=O)Nc2ccc(N3CCOCC3)cc2)cc1 | 2550 (inactive)
Cc1occc1C(=O)NNC(=S)NCC(C)C | 16400 (active)
CS(=O)(=O)N(Cc1ccc(Cl)cc1)c1ccc(C(=O)NCCSCc2ccco2)cc1 | 10900 (inactive)
CCOC(=O)c1c(-c2ccccc2)oc2cc(Br)c(O)c(C=O)c12 | 3500 (inactive)
CC(C)(C)NC(=O)COc1ccc(CNc2ccc3[nH]c(=O)[nH]c3c2)cc1 | 22600 (active)
CC(C)(C)NC(=O)C(=O)NCc1ccncc1 | 2060 (inactive)
COc1cccc2cc(C(=O)N3CCN(C(=O)c4ccccc4)CC3)c(=O)oc12 | 2640 (inactive)
